Hits are enriched below; roughly 19% of the tested compounds scored in any of these assays.
TDP1 cell CPT: DT40-hTDP1 cell growth loss with CPT. chicken DT40 Tdp1-/-;hTDP1 cells + 20 nM CPT, ATP luminescence, 48 h. Potency, µM (titrated, usually from 46.2 µM), for inactives: at the highest dose activity change, negative = growth inhibition, usual class: inhibitors. 12% of 420,000 active. AID 686979; further: potency means the concentration at half of the fitted maximal effect; nearly all actives have a fitted effect of over 55% in size
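Chicken DT40 Tdp1-/- cells complemented with human TDP1, 400 cells/well, exposed to compounds plus 20 nM camptothecin for at least 48 h at 37 C; viability read as ATP content by CellTiter-Glo luminescence.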
HT1080 IDH1KD tx: HT-1080 IDH1 knockdown cell toxicity (counter line). HT-1080 IDH1 knockdown viability, ATP luminescence, 48 h. Potency, µM (doses to about 46.1 µM), inactives show at the highest dose activity, negative = toxicity, hits mostly cytotoxic. 2% of 360,000 active. AID 686971;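 further: potency means the concentration at half of the fitted maximal effect; 0% = DMSO wells and -100% = cell-free medium wells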
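Assay cells: HT-1080 with IDH1 knockdown, 750 per well, RPMI/5% FBS. Exposure: 48 h at 37 °C following 2 h pre-incubation. Read: CellTiter-Glo luminescence; fitted concentration-response, curve class assigned.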
DT40 TDP1 no CPT: qHTS for Inhibitors of human tyrosyl-DNA phosphodiesterase 1 (TDP1): qHTS in cells in absence of CPT | DT40 Tdp1-/- hTDP1 cells, no CPT, ATP luminescence, 48 h | 15% of 420,000 active | Potency, µM (doses to about 46.2 µM), for inactives: at the highest dose activity change, negative = growth inhibition, hits mostly inhibitors; further: potency means the concentration at half of the fitted maximal effect; nearly all actives have a fitted effect of over 55% in size
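Chicken DT40 Tdp1-/- cells complemented with human TDP1, screened without camptothecin (DMSO vehicle only), 400 cells/well. Compounds pin-transferred, cells incubated at 37 °C for at least 48 hr. Growth read as ATP-dependent luminescence (CellTiter-Glo, 30 min at RT).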
ELG1 DNA repair: ELG1-dependent DNA repair inhibition | HEK293T ELG1-luciferase reporter, luminescence, 16 h; DNA damage induced by 5-fluorouridine | Potency, µM (doses to about 46.1 µM), for the others: top-dose activity change, negative = inhibition, hits mostly inhibitors | 2.3% of 330,000 active; further: potency means the concentration at half of the fitted maximal effect; nearly all actives have a fitted effect of over 55% in size
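DMSO vehicle served as the neutral condition. Each well held 2,000 cells given 5-fluorouridine plus compound; after 16 hr at 37 °C/5% CO2, ONE-Glo was added and luciferase measured 30 min later.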
IL-1B inflam inh: blocks inflammasome-driven IL-1 beta release; THP-1 LPS/ATP IL-1B secretion, AlphaLISA, 16 h; stronger effect = lower value; activity change, % at 57.5 µM; 4.7% of 360,000 active; AID 743279; in the data active means activity change below about -50%; inconclusive means mostly about -30% to -49%
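THP-1 cells pretreated 1 hr with compounds (up to 57.5 uM final), then stimulated with LPS (250 ng/mL final) plus ATP (1.25 mM final); secreted IL-1B measured by AlphaLISA after 16 hr, decreased signal indicating inhibition.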
HT1080-NT tox: kills 2HG-producing HT-1080-NT fibrosarcoma cells; HT-1080-NT fibrosarcoma viability, CellTiter-Glo ATP luminescence, 48 h; Potency, µM (series often up to 46.1 µM), for inactives: top-dose activity, negative = less viability, actives largely listed as cytotoxic; 1.6% of 360,000 active; AID 686970;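 further: NT is the 2HG producing partner of a matched IDH1 knockdown line; potency means the concentration at half of the fitted maximal effect; 0% = DMSO-treated cells and -100% = media-only wells without cells; nearly all actives have a fitted effect of over 55% in size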
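Viability of the 2HG-overproducing fibrosarcoma line after 48 hours of compound exposure at 37 degrees C was determined by luminescence with CellTiter-Glo, and concentration-effect curves were then fitted and categorized.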
An asterisk follows results filed as active; i = inactive; ? = inconclusive; · = no result given; [ ] = remark or other dose. Unless noted, the call rests on the fitted dose curve; in most records, active means well fitted curve in the direction sought with a large enough effect; inconclusive means small, poorly fitted or top-dose-only effect, or another doubt; inactive means no such curve, though single readings can be large; an effect the other way counts as inactive or inconclusive. Unless noted, on the % scale 0 is the no-effect control and ±100 the full control effect.

SMILES	TDP1 cell CPT	HT1080 IDH1KD tx	DT40 TDP1 no CPT	ELG1 DNA repair	IL-1B inflam inh	HT1080-NT tox
O=C(N/N=C/c1cccc(O)c1)c1ccc(NC(=O)c2cccc([N+](=O)[O-])c2)cc1	?	-30%	18µM*	?	-4	-13%
CC(C)(Oc1ccc(Cl)cc1)C(=O)Nc1ccc(S(=O)(=O)Nc2ncccn2)cc1	0%	17%	-22%	-11%	-2	7%
NS(=O)(=O)c1ccc(CCNC(=O)CN2CCN(Cc3cccc(C(F)(F)F)c3)CC2)cc1	23µM*	-15%	23µM*	-25%	17	-5%
CCc1ccc(CN2CCC(Oc3ccc(C(=O)N4CCCCC4)cc3)CC2)cc1	?	1%	15µM*	?	i	0%
O=C(Nc1ccc(N2CCN(CCOc3ccc(Cl)cc3)CC2)c(C(=O)O)c1)c1ccc(F)cc1	-24%	·	-5%	·	·	·
COc1ccc(/C=C/c2nccc3c2[nH]c2ccccc23)cc1	?	·	11µM*	·	·	·
O=C(Nc1ccc(F)c(Cl)c1)Nc1c[nH]c(=O)[nH]c1=O	1%	·	-22%	·	·	·
Nc1c(C(=O)N/N=C/c2ccccc2Cl)oc2nc(-c3ccccc3)cc(-c3ccco3)c12	?	2%	21µM*	?	·	-5%
O=C(Nc1ccccc1C(=O)N/N=C/c1ccncc1)c1ccccc1	?	9.2µM*	21µM*	?	28	21µM*
CC(=O)c1c(C)[nH]c(C(=O)OCC(=O)Nc2cccnc2Cl)c1C	?	-7%	?	?	30	1%
CC(C)(C)OC(=O)NCc1ccc(NC(=O)c2nc[nH]c2C(=O)NCCN(CCNC(=O)c2[nH]cnc2C(=O)Nc2ccc(CNC(=O)OC(C)(C)C)cc2)CCNC(=O)c2[nH]cnc2C(=O)Nc2ccc(CNC(=O)OC(C)(C)C)cc2)cc1	?	3%	-19%	7%	-10	11%
COc1ccccc1OCC(=O)NCC1CCCN(Cc2cnn(C)c2C)C1 (stereo unspecified)	3%	-4%	3%	5%	1	-5%
COc1ccc(C)cc1NC(=O)N1CCCc2ccccc21	?	17%	23µM*	17%	-9	-2%
Cc1ccc(C(=O)N(Cc2cc3cc4c(cc3nc2N2CCOCC2)CCC4)CC2CCCO2)s1 (stereo unspecified)	11%[9.04 µM]	·	-22%	·	·	·
COc1ccccc1N1CCN(C(=O)C(C)N(c2ccc(C)c(C)c2)S(C)(=O)=O)CC1 (stereo unspecified)	15µM*	-2%	?	?	-3	1%
CCOC(=O)c1cnc2ccc(OC)cc2c1Nc1ccc(OCc2ccccc2Cl)cc1	12µM*	·	7.3µM*	·	·	·
CN(N=O)C(=O)N[C@@H]1[C@@H](O)[C@H](O)[C@@H](CO)O[C@@H]1O	-2%[21.1 µM]	·	-13%[21.1 µM]	·	·	·
CCCCCSc1nnc2c(n1)[nH]c1c(C)cccc12	9.2µM*	·	2.9µM*	·	·	·
Cc1cc(C)c2c(=O)n(CC(=O)Nc3ccc(Br)c(C)c3)sc2n1	8.2µM*	1%	9.2µM*	0%	8	0%
COc1cccc(C2=NN(C(C)=O)C(c3cn(-c4ccccc4)nc3-c3cccs3)C2)c1 (stereo unspecified)	5%	·	13%	·	·	·
Cc1cccc(N2C(=O)CC(Sc3nnc(C)s3)C2=O)c1 (stereo unspecified)	5.2µM*	10%	6.5µM*	11%	-1	11%
O=c1c2cccnc2n(Cc2ccccc2F)c(=O)n1Cc1ccccc1Cl	-9%	·	-27%	·	·	·
CC(C)c1ccc(NS(=O)(=O)c2ccc3[nH]cc(C(=O)N4CCCC4)c(=O)c3c2)cc1	8%	·	3%	·	·	·
C[C@@H]1C=C(C(=O)N2CCN(Cc3ccccc3)CC2)O[C@H](OCc2ccc(CO)cc2)C1	-20%	8%	-4%	-13%	-11	-1%
CCCCN(C=O)c1c(CC)nc2c(OCc3ccccc3C)cccn12	15µM*	-18%	?	·	6	13%
CCOc1ccccc1NC(=O)c1nnn(-c2ccc3c(c2)OCCO3)c1N	?	-13%	?	?	?	-14%
CCN(CC)C(=O)C1CCCN(c2ccccc2[N+](=O)[O-])C1 (stereo unspecified)	15%	4%	4%	-16%	21	2%
